Records with an inconclusive call do not appear. A call without a number means that no potency is given here. Values without a mark were called inactive. Calls of active or inactive are those of the source. Calls follow the shape of the full dose curve.
Legend:
[1] = Primary qHTS for inhibitors of SARS-S pseudo-typed particle cell entry (AID 1479145); also: nearly all actives have a fitted effect of over 45% in size; also: potency is read from the fitted curve at half-maximal effect; as to activity change, negative = inhibition: series mostly up to about 57 µM
[2] = Primary qHTS for Huh7 cytotoxicity: counterscreen for inhibitors of MERS-S pseudotyped particle cell entry (AID 1479147)
[3] = Primary qHTS for inhibitors of MERS-S pseudo-typed particle cell entry (AID 1479149); also: nearly all actives have a fitted effect of over 60% in size; also: potency is read from the fitted curve at half-maximal effect
[4] = Primary qHTS for Vero E6 cytotoxicity: counterscreen for inhibitors of SARS-S pseudo-typed particle cell entry (AID 1479150)

With NC(N)=NCCC[C@H](N)C(=O)O the activity change, negative = inhibition [1] was -24.6% [at 5.34 µM], the outcome [2] was “inactive [at 5.34 µM]” and the outcome [3] was “inactive [at 5.34 µM]”. The activity change, negative = cytotoxicity [4] was 0.575% [at 5.34 µM].
For CCCC(=O)O[C@]1(C(=O)CCl)[C@@H](C)C[C@H]2[C@@H]3CCC4=CC(=O)C=C[C@]4(C)[C@@]3(F)C(=O)C[C@@]21C, the Potency [1] was “inactive”, the Potency [2] was “inactive” and the Potency [4] was “inactive”.
In the case of CN1C[C@H](C(=O)N[C@]2(C)O[C@@]3(O)[C@@H]4CCCN4C(=O)[C@H](Cc4ccccc4)N3C2=O)C[C@@H]2c3cccc4[nH]cc(c34)C[C@H]21, the Potency [1] is reported as “inactive”, the Potency [2] is reported as “inactive” and the Potency [4] is reported as “inactive”.
In the case of CC(C)C(=O)Nc1cccc(C2CN3CCSC3=N2)c1 (configuration not stated), the Potency [1] is reported as “inactive”, the Potency [2] is reported as “inactive” and the Potency [4] is reported as “inactive”.
In the case of Brc1c(NC2=NCCN2)ccc2nccnc12, the Potency [1] is reported as “inactive”, the Potency [2] is reported as “inactive” and the Potency [3] is reported as “inactive”. The Potency [4] was “inactive”.
For O=c1cc(CO)occ1O, the Potency [1] was “inactive”, the Potency [2] was “inactive” and the Potency [3] was “inactive”. For the same compound, the Potency [4] was “inactive”.
In the case of CN(Cc1ccc(C(C)(C)C)cc1)Cc1cccc2ccccc12, the Potency [1] is reported as “inactive”, the Potency [2] is reported as “inactive” and the Potency [3] is reported as “inactive”. The Potency [4] was “inactive”.
For COc1ccc(-n2nc(CCC(=O)N(C)O)cc2-c2ccc(Cl)cc2)cc1, the Potency [1] was “inactive” and the Potency [4] was “inactive”.
With CC[C@H](c1ccc(O)cc1)[C@@H](CC)c1ccc(O)cc1 the Potency [1] was “inactive”, the Potency [2] was “inactive” and the Potency [4] was “inactive”.
In the case of CCCCCCCCCCCCOS(=O)(=O)O, the Potency [2] is reported as “inactive”, the Potency [3] is reported as “inactive” and the Potency [4] is reported as “inactive”.
With CCN(CC)CCCN(c1ccccc1)C1Cc2ccccc2C1 the Potency [1] was 17.8 µM (active) and the Potency [4] was “inactive”.
In the case of Cc1cc2nc3ccc(=[N+](C)C)cc-3sc2cc1N, the Potency [1] is reported as 14.1 µM (active) and the Potency [3] is reported as 17.8 µM (active).

Source: PubChem BioAssay (NCATS)
